ADAM10 inh: inhibitors of human ADAM10; O14672; recombinant ADAM10, EDANS/DABCYL FRET peptide cleavage, 3 h; 370,000 tested, 0.62% active; inhibition, % at 7 µM;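 active = inhibition above a per-campaign cutoff equal to the mean of compounds falling between control-based bounds plus 3 SD, cut at about 20% in these data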;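 note: 0% = DMSO wells while the 100% control is not disclosed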
ADAM17 inh: inhibits human ADAM17. P78536. recombinant ADAM17, EDANS/DABCYL FRET peptide cleavage. inhibition, % at 6.95 µM. 370,000 tested, 0.83% active;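 active = inhibition above the mean of compounds lying between control limits plus 3 SD, set per campaign, cut at about 8.5% in these data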;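 note: 0% = DMSO-only wells as the low control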
sPLA2-III inh: Inhibits HGIII-sPLA2 liposome hydrolysis, primary screen; QFRET BODIPY PC-A2 liposome hydrolysis, fluorescence; 370,000 tested, 0.56% active; inhibition, % at 12.2 µM; Q9NZ20; AID 743126;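 active = inhibition above mean plus 3 SD of compounds lying within the high and low control bounds, cut at about 19% in these data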;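 note: 0% = median of test compound wells and 100% = no enzyme DMSO wells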
FAS-TE inh: FAS thioesterase (human) inhibition; 360,000 tested, 0.67% active; recombinant FAS-TE, OMFH fluorogenic substrate, fluorescence endpoint; inhibition, % at 15 µM; AID 602261; P49327;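 active = compounds whose normalised, plate-corrected inhibition of enzyme fluorescence in the single-dose primary screen is 50% or more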;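 note: 0% = DMSO with enzyme and 100% = substrate without enzyme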
GRIN3A LBD mod: modulators (binders) of human NR3A ligand-binding domain | NR3A LBD differential scanning fluorimetry, Tm shift; 0% = protein alone, 100% = glycine-bound protein | Tm shift relative to glycine control, % at 25 µM | 340,000 tested, 2.5% active;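 active = melting temperature shift of at least 10% of the positive control shift, at one fixed dose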
Numbers without * were called inactive; . = not tested or not shown. Shown are actives, neighbours in structure and some others; about 4.3% of the full set was active somewhere.

SMILES | ADAM10 inh | ADAM17 inh | sPLA2-III inh | FAS-TE inh | GRIN3A LBD mod
O=C(CSc1nc2ccccc2nc1N1CCCCC1)NCc1ccc(Cl)cc1Cl | 2 | -3 | 6 | . | .
Cc1nc2ccc(NC(=O)c3ccc(Cl)s3)cc2s1 | 5 | 2 | -2 | 2 | 27*
O=C(Nc1ccc(NC(=O)c2ccc([N+](=O)[O-])o2)cc1Cl)c1ccco1 | -6 | 0 | 3 | -2 | 22*
CCCCCC(=O)NC1CCCCN(Cc2ccc(Cl)cc2)C1=O (configuration not stated) | -6 | -5 | 4 | . | .
Cc1nc(Nc2ccc(Cl)cc2Cl)sc1C(=O)Nc1ccccc1 | -2 | 1 | -3 | 30 | 43*
Oc1ccc(/C=N/Nc2ccnc3cc(Cl)ccc23)c(O)c1O | -3 | 2 | -7 | -22 | 18*
CCCN1CCS(=O)(=O)N(Cc2cn(Cc3ccccc3)nn2)C(C(=O)OC)C1 (configuration not stated) | -3 | 0 | 12 | . | .
Cc1ccc(NC(=O)Cn2nnc(-c3ccncc3)n2)cc1C | -3 | -3 | 1 | . | .
O=C(COc1cc(Cl)c(Cl)cc1Cl)NC(=O)Nc1ccc2c(c1)OCCO2 | -1 | -3 | 12 | -2 | 19*
COc1ccc(Cn2cc(CN3[C@H](Cc4ccccc4)COc4cc(Br)ccc4S3(=O)=O)nn2)cc1 | -1 | -1 | 0 | . | .
Cc1nc2sc(C(=O)NCc3ccncc3)c(N)c2c(C)c1Cl | -16 | -6 | 6 | . | .
CC(=O)c1ccc(NC(=O)CSc2nnc(NC(=O)C3CC3)s2)cc1 | -10 | -1 | 1 | -4 | 25*
CC(C)c1c(C(=O)N/N=C/c2cccc(OCc3ccc(F)cc3)c2)nnn1-c1nonc1N | 2 | -4 | 1 | 27 | 27*
CSc1nsc(SCC(=O)N2CCN(c3ccccc3)CC2)n1 | 8 | 3 | 2 | 6 | 11*
O=C(c1ccc2c(c1)OCO2)N1CCC2(CC1)Oc1ccc(F)cc1C(=O)C21CC(c2ccc(Cl)cc2)=NO1 (configuration not stated) | 0 | 0 | 7 | 31 | -2
Cc1ccc(NC(=O)c2cccc(Oc3ccc([N+](=O)[O-])cc3)c2)c(C(=O)O)c1 | 18 | 9 | -42 | 3 | 3
O=C(c1ccco1)N1CCN(Cc2nnc(-c3ccccc3)o2)CC1 | -10 | 0 | 7 | -8 | 12*
O=C(C1CCCN(S(=O)(=O)c2ccc([N+](=O)[O-])cc2)C1)N1CCN(Cc2ccccc2)CC1 (configuration not stated) | 5 | 1 | -3 | . | .
Cc1cccc(NC(=O)c2sc(C)nc2C)c1 | -7 | -4 | 2 | -6 | -2
CCCCC1(C)OC(=O)C(=Cc2ccc(N(CC)CC)cc2)C(=O)O1 (configuration not stated) | -20 | 3 | 8 | -7 | 3
Oc1cccc(-c2nc3ccc4ccccc4c3c3c2CCC3)c1 | 0 | -1 | -40 | 20 | 12*
NNC(=O)c1ccc([N+](=O)[O-])c(CS(=O)(=O)c2ccc(Cl)cc2)c1 | 8 | -3 | 5 | 4 | -1
CN(C)Cc1c(C(=O)N/N=C/c2cccc(OCc3ccc(F)cc3)c2)nnn1-c1nonc1N | 1 | -2 | 4 | -5 | 3
O=C1N(Cc2ccccc2)c2ccccc2C12CCCc1sc(CCc3ccccc3)nc12 (configuration not stated) | 3 | 0 | 9 | . | .
COc1ccc2cc3cc(C(=O)Nc4ccc5c(c4)OCCO5)oc3nc2c1 | -44 | -17 | 4 | 2 | 26*
SMILES | ADAM10 inh | ADAM17 inh | sPLA2-III inh | FAS-TE inh | GRIN3A LBD mod
COC(=O)C[C@H]1CC[C@H]2[C@H](COc3ccc(NC(=O)C4CCOCC4)cc3C(=O)N2C)O1 | -13 | -3 | 17 | . | .
COc1cccc2c1[C@H](/C=C/c1ccccc1)[C@@H]([C@H](O)CO)OC2 | 2 | -1 | 1 | . | .
CCOC(=O)c1cn(CC)c2cc(Cl)c([N+](=O)[O-])cc2c1=O | -9 | -1 | 7 | 10 | 12*
CCOc1ccc(-n2c(SCC(=O)Nc3cccc4ccccc34)nnc2-c2cccs2)cc1 | 4 | 5 | 7 | . | .
C/C(=N\OCC(=O)NC12CC3CC(CC(C3)C1)C2)c1cc2ccccc2o1 | -5 | -12 | -12 | 42 | 4
Cc1ccc(CN(C)C(=O)c2ccc(S(=O)(=O)N(C)c3ccccc3)cc2)o1 | 0 | 2 | -17 | 14 | 22*
Cn1c2ccccc2c2cc(/C=N/NC(=O)c3ccc(O)cc3O)ccc21 | . | . | . | 6 | 30*
O=C(NC1CCCCN(Cc2cccc(F)c2)C1=O)c1ccc(-c2ccccc2)cc1 (configuration not stated) | 7 | 3 | 0 | . | .
O=[N+]([O-])c1cccc(/C=C/c2nc(C=Nc3ccc4ccccc4c3)c(O)o2)c1 | -7 | 1 | 4 | -33 | 11*
COP(=O)(CC(=O)OC(C)(C)C)C(CC(C)C)NC(=O)OCc1ccccc1 (configuration not stated) | 0 | -2 | 3 | . | .
COc1cc(NC(=O)c2cccc(Cl)c2)ccc1NC(=O)c1cccs1 | -1 | 0 | 0 | 28 | 30*
C[C@@H]1CCCN1c1ccc2c(c1)OCCCN(C1CC1)S2(=O)=O | 1 | -3 | -3 | . | .
COc1ccc(CN2C(=O)c3ccccc3C(/C=N/OCc3ccc(Cl)cc3)C2=O)cc1 (configuration not stated) | -107 | -40 | 1 | 12 | 11*
COc1ccc(-c2cc(C(=O)N3CCN(S(=O)(=O)c4ccccc4)CC3)[nH]n2)cc1 | -4 | -2 | 7 | 3 | 15*
COc1ccc(Cc2n[nH]c(=S)n2NC(=O)Nc2ccc(Cl)c(Cl)c2)cc1 | 16 | 4 | -15 | 27 | 15*
COC(=O)[C@]12C[C@H](CC(=O)NCc3ccc(OC)c(OC)c3)C(=O)N(CCc3ccc(OC)c(OC)c3)C1=C[C@H](C1CCCC1)O[C@@H]2C | 6 | 0 | -20 | . | .
Cc1ccc(Nc2nc(-c3ccccc3)cs2)nc1 | 1 | 6 | -2 | 19 | 4
CS(=O)(=O)c1ccc(CNC(=O)C2(C(F)(F)F)C/C(=C\Cc3ccccc3)CCCO2)cc1 (configuration not stated) | 13 | -1 | 3 | 6 | 16*
COc1cc(/C=N/NC(=O)c2sc(N)c(C#N)c2C)cc(Br)c1O | 3 | 0 | -1 | -3 | 16*
COc1ccc(NC(=O)Cn2nnc(C(=O)NCc3cccs3)c2N)cc1Cl | -6 | -4 | -2 | -6 | -1
Clc1ccc([C@H]2OC[C@@]3(CNCc4ccccc4)CS[C@H](c4ccc(Cl)cc4)N23)cc1 | 4 | 2 | 0 | . | .
CCCCCC[C@H](CN(CCCC)S(C)(=O)=O)c1ccccc1 | 3 | 0 | -4 | . | .
Cc1cc(NC(=O)/C=C/c2ccco2)ccc1NC(=O)c1ccccc1 | 0 | -2 | 1 | -1 | 0
CC(=O)Nc1ccc(C2=NNC(=Nc3cccc(S(=O)(=O)N(C)C)c3)SC2)cc1 | . | . | . | -114 | 12*
